Experimental data published in PubChem BioAssay AID1851 (National Center for Advancing Translational Sciences (NCATS), 2009).
“And” between values parts separate entries of the source, which are not always exact repeats. Identical values can stand only once. Among all 16,000 compounds or so, about 2,600 (16%) were called active. Roughly 20% stayed inconclusive and do not appear here. These entries were drawn from the full list. Values without a mark were called inactive. Calls come from the whole dose curve; as a rule, active = well fitted curve in the direction sought with a large enough effect; inconclusive = small, poorly fitted or top-dose-only effect, or effect the other way; inactive = no such curve, though single readings can be large or run the other way.

The molecules below were run against Cytochrome P450 2D6 (Homo sapiens) (UniProt P10635) (assay: Cytochrome panel assay with activity outcomes). Details: recombinant CYP, pro-luciferin dealkylation, luminescence, p450-cyp2d6; series mostly up to 57.1 µM.
Sequence of Cytochrome P450 2D6 (Homo sapiens) (P10635 whole entry, looked up): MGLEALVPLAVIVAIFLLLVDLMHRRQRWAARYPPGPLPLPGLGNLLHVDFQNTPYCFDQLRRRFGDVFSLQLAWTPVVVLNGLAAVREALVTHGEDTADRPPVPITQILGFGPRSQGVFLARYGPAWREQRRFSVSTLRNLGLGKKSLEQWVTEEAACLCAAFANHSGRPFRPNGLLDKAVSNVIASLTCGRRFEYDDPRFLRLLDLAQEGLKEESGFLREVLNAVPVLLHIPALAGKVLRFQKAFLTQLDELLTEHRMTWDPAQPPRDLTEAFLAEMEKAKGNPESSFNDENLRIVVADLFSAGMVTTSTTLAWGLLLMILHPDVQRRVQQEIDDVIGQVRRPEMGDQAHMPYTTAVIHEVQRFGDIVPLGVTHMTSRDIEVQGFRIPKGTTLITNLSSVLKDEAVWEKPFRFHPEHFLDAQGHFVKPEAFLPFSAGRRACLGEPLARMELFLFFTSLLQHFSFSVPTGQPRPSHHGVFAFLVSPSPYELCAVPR
% is set by controls: 0 for no effect and ±100 for the full control effect.

Compound | AC50 | activity, negative = inhibition
CC(=O)CC(=O)[C@@]1(O)CC[C@@H]2[C@@H]3C=C(C)C4=CC(=O)CC[C@@H]4[C@H]3CC[C@]21C | inactive | 
CCCOc1ccc(C2C(=O)N(C3CCCCC3)CC(=O)N2C2CC2)cc1OC (stereo unspecified) | inactive | 
Cc1c(Br)cc(C(=O)NC2CCCCC2)c(C)c1C | inactive | 
C=CCN(CC=C)CC(O)Cn1c2ccccc2c2ccccc21 (stereo unspecified) | 0.224 µM (active) | 
N[C@H](C(=O)O)c1ccc(C(=O)O)c(O)c1 | inactive | 
COc1cccc(NC(=O)C2c3cc(OC)c(OC)cc3C(=O)N(C)C2c2cccnc2)c1 (stereo unspecified) | inactive | 
Oc1ccc(Cl)cc1Cc1cc(Cl)cc(Cc2cc(Cl)ccc2O)c1O |  | -10.5% [at 11.4 µM]
CN(C)S(=O)(=O)Oc1ccccc1C(=O)Nc1cccc(C(F)(F)F)c1 | inactive | 
Cn1c(=O)c2[nH]c(COCc3nc4c([nH]3)c(=O)n(C)c(=O)n4C)nc2n(C)c1=O |  | 3.11% [at 11.4 µM]
CC(C)CN1CCC2(CC1)CCN(C(=O)c1ccncc1)CC2 | 3.98 µM (active) | 
CN1CCN(c2nc3cc(C(F)(F)F)ccc3n3cccc23)CC1 | inactive | 
O=C(CSc1nc2ccccc2o1)Nc1nc2ccccc2s1 | inactive | 
COc1ccc(C(=O)N2CCC3(CCCN(C(=O)Nc4cccc(C#N)c4)C3)CC2)cc1 | inactive | 
O=c1c(-c2cccs2)nc2cnc(N3CCOCC3)nc2n1-c1ccccc1 | inactive | 
CC(=O)N1CCC2(CCCN(Cc3ccccc3)C2)CC1 | 2.51 µM (active) | 
Cc1cc2ncn(/N=C/c3ccc([N+](=O)[O-])o3)c2cc1C | inactive | 
Cc1ccc(-n2nnnc2-c2cnc3ccc(Cl)cc3c2-c2ccccc2)cc1 | inactive | 
CCCCCCCC/C=C\CCCCCCCC(=O)NCc1ccc(O)c(OC)c1 | 3.16 µM (active) | 
CN(C)c1cc(-c2cccc(NS(C)(=O)=O)c2)ncn1 | inactive | 
CCCNC(=O)N1CCC(C(=O)c2ccc(F)cc2)CC1 | inactive | 
C[C@@]12CCC(=O)C=C1CC[C@H]1[C@H]3CC[C@](O)(C(=O)CO)[C@]3(C)CC(=O)[C@@H]12 | inactive | 
O=c1c(-c2ccc(F)cc2)nc2cnc(N3CCOCC3)nc2n1C[C@H]1CCCO1 | inactive | 
CCC(C)(C)c1ccc(Oc2cccc(C(=O)O)c2)cc1 |  | 13.3% [at 11.4 µM]
Cn1c[n+](C)cc1/C=N/O | inactive | 
CC(=O)NCCNc1ncnc2ccc(-c3ccoc3)cc12 | inactive | 
Cc1ccc(CS(=O)(=O)CCC(=O)NCCCN2CCCC2=O)cc1 | inactive | 

Compound | AC50 | activity, negative = inhibition
c1ccc(-c2nc(CSc3n[nH]c(-c4cccs4)n3)cs2)cc1 | 1.12 µM (active) | 
O=c1nc(-c2ccccc2)n(-c2ccccc2)c2ncccc12 | inactive | 
Cc1ccc(OCCNC(=O)c2cncc(Br)c2)cc1C | inactive | 
CCCN(CCC)C(=O)[C@@H](CCC(=O)O)NC(=O)c1ccccc1 | inactive | 
Cc1ccc(OCCCC(=O)N2CCOCC2)cc1 | inactive | 
C=C[C@]1(C)C[C@H](OC(=O)CO)[C@]2(C)C3C(=O)CC[C@]3(CC[C@H]2C)[C@H](C)[C@H]1O (stereo partly specified) |  | -10.6% [at 11.4 µM]
CN1CCc2cccc3c2[C@@H]1Cc1ccc(O)c(O)c1-3 | inactive | 
O=C(c1cccc(F)c1)N1CCC2(CC1)CCN(C(c1ccccc1)c1ccccc1)CC2 | 3.16 µM (active) | 
c1ccc(-c2ccc(C3=Nn4c(Cn5nnc6ccccc65)nnc4SC3)cc2)cc1 | inactive | 
C[N+]1(C)CCO[C@](O)(c2ccccc2)C1 |  | 0.284% [at 11.4 µM]
c1ccc(CNc2ccnc(-c3ccoc3)n2)cc1 | 20 µM (active) | 
CC[C@H](C)C(=O)O[C@@H]1C[C@H](C)C=C2C=C[C@H](C)[C@@H](CC[C@H]3C[C@@H](O)CC(=O)O3)[C@H]21 |  | -10.6% [at 25.6 µM]
O=S(=O)(c1ccccc1)N1N=C(c2cccs2)CC1c1ccc(Br)cc1 (stereo unspecified) | 1.12 µM (active) | 
CC(=O)OC[C@H]1O[C@@H](ON=C(C)C)[C@H](OC(C)=O)[C@@H](OC(C)=O)[C@H]1OC(C)=O | 3.16 µM (active) | 
CC(C)=CCC/C(C)=C/CO/N=C1/[C@H]2O[C@@H]2[C@@H](O)[C@H]2[C@H]1CCn1c(=O)n(Cc3cc4c(cc3Cl)OCO4)c(=O)n12 |  | -10.5% [at 11.4 µM]
Cc1nc2c(O)cccc2c(=O)[nH]1 | 12.6 µM (active) | 
C=CCN1CCc2c(cc(O)c(O)c2Cl)[C@H](c2ccccc2)C1 | 25.1 µM (active) | 
O=C(NCc1ccccc1Cl)c1cnccn1 | inactive | 
C[C@@]1(C(NC(=O)c2cccs2)c2ccc(-c3ccccc3)cc2)C[C@H]1C1CCCCC1 (stereo partly specified) | inactive | 
COc1ccc(CCN2CC34C=CC(O3)C(C(=O)NCc3ccccc3)C4C2=O)cc1OC (stereo unspecified) | inactive | 
CC(C)[C@H](NC(=O)OC(C)(C)C)[C@@H](O)CC(=O)OC(C)(C)C | 3.16 µM (active) | 
CSCC[C@@H]1NC(=O)C/C=C\[C@@H](C)COC(=O)[C@@H](C)COC1=O |  | 16.4% [at 11.4 µM]
CCc1ccc(NC(=O)CSc2nc3cc(C(=O)OC)ccc3c(=O)n2Cc2ccco2)cc1 | inactive | 
CC(=O)OC[C@@H]1O[C@H](CCON=C(C)C)C=C[C@@H]1OC(C)=O |  | -4.81% [at 11.4 µM]
N[C@H](C(=O)O)C1[C@H](C(=O)O)[C@H]1C(=O)O (stereo partly specified) | 7.94 µM (active) | 
COC(=O)c1cn(NC(=O)c2ccc(F)cc2)c(=O)c2ccccc12 | inactive | 

Compound | AC50 | activity, negative = inhibition
C[C@H](NC(=O)c1ccc(Cl)c(Cl)c1)c1ccc(-c2ccccc2)cc1 |  | -1.17% [at 11.4 µM]
Cc1nnc(C)n1/N=C/c1cccs1 | inactive | 
CN(C)CCCN1c2ccc(O)cc2Sc2ccc(Cl)cc21 | 0.126 µM (active) | 
Cc1cccc(-c2n[nH]c([N+](=O)[O-])n2)c1 | inactive | 
OCCNc1nc(NCCC2=CCCCC2)nc(N2CCOCC2)n1 | 7.08 µM (active) | 
O=c1oc2ccccc2cc1-c1csc(NN=C2CCCCC2)n1 | 2.82 µM (active) | 
CC(=O)OC[C@@H]1O[C@@H](O/N=C2/C[C@@H](O)[C@@H](O)[C@@H]3[C@@H]4C(=O)N(C(C)(C)C)C(=O)[C@H]4CC[C@@H]23)[C@H](OC(C)=O)[C@H](OC(C)=O)[C@@H]1OC(C)=O |  | -13.3% [at 11.4 µM]
COc1ccc(C(=O)N2CCC3(CC2)CN(C(=O)NC(C)C)C3)cc1 | inactive | 
Clc1ccc(CSc2nccn2Cc2ccccc2)cc1 | 5.01 µM (active) | 
COC(=O)CNC(c1ccccc1Cl)c1cc(Br)ccc1NC(=O)CCN1CCOCC1 (stereo unspecified) | inactive | 
CCC(C)NC(=O)NC(=O)N(C1CCCCC1)S(C)(=O)=O (stereo unspecified) | inactive | 
NS(=O)(=O)c1nc(S(=O)(=O)O)c2[nH]cnc2n1 |  | 10.8% [at 11.4 µM]
CC(=O)OC[C@@H]1O[C@H](C/C=N\OC[C@@H](O)COCc2ccco2)C=C[C@@H]1OC(C)=O |  | -5.26% [at 11.4 µM]
CC(C)CN1CCCC2(CCN(C(=O)c3csnn3)CC2)C1 | 5.01 µM (active) | 
CC1=CC2=NC(=O)CC(C)(C(=O)N(CC(=O)NC(C)(C)C)Cc3cccs3)N2C=C1 (stereo unspecified) | inactive | 
Cc1ccc(OCC(=O)NC2=NCCS2)cc1 | inactive | 
CS(=O)(=O)N1CCC2(CCCN(c3ccncc3)C2)CC1 | inactive | 
Cc1ccc(S(=O)(=O)N2CCN(C(=O)CN3CCN(C)CC3)C2)cc1 | inactive | 
C#CCn1c(=O)c2c(ncn2C)n(C)c1=O | inactive | 
COc1cccc(-c2cncnc2NCc2ccccc2OC)c1 | 7.94 µM (active) | 
COc1ccc(CNc2nc(-c3c(C)noc3C)nc3ccccc23)c(OC)c1 | inactive | 
CC(C)(C)C(=O)OCOC(=O)[C@@H]1N2C(=O)[C@@H](NC(=O)[C@H](N)c3ccccc3)[C@H]2SC1(C)C |  | -5.86% [at 25.6 µM]
O=C(O)c1ccccc1Nc1ccccc1 | inactive | 
O=S1(=O)N[C@H]2CC[C@@H]3NS(=O)(=O)N[C@H]4CC[C@H](N1)N4S(=O)(=O)N23 |  | 12.7% [at 11.4 µM]
CC1CCC(C(=O)NC(C(=O)N2CCC(N3CCCCC3)CC2)C(C)C)CC1 (stereo unspecified) | inactive | 
COc1ccc(CNc2ncnc3ccc(-c4ccccc4C#N)cc23)c(OC)c1 | inactive | 

Compound | AC50 | activity, negative = inhibition
CCCCN1CCC(n2c(=O)[nH]c3ccccc32)CC1 | 3.16 µM (active) | 
O=c1c(-c2ccccc2)nc2cnc(N3CCNCC3)nc2n1-c1ccccc1 | inactive | 
COc1ccc(O[C@H]2C=C[C@@H](c3ccccc3)O[C@H]2CO/N=C(/C)CCC(=O)OC[C@@H]2O[C@H](c3ccccc3)C=C[C@@H]2Oc2ccc(OC)cc2)cc1 |  | 8.39% [at 11.4 µM]
CCN(C(=O)CSc1nc2cc(C(=O)OC)ccc2c(=O)n1Cc1ccco1)c1cccc(C)c1 | inactive | 
Brc1[nH]nc2ccccc12 | inactive | 
Nc1nc(N)c2nn(-c3ccc(C(=O)O)cc3)nc2n1 |  | -6.74% [at 11.4 µM]
CCOc1ccc(NC(=O)CN2CCN(S(=O)(=O)c3ccc(Cl)cc3)CC2)cc1 | inactive | 
CCCOc1ccccc1-c1nc2n[nH]nc2c(=O)[nH]1 | inactive | 
CSc1nc(Oc2ccc(F)cc2)c2ccccc2n1 | inactive | 
O=C(c1ccco1)N1CCC2(CCCN(Cc3ccncc3)C2)CC1 | 3.16 µM (active) | 
CC(C)=CC(=O)Nc1nnc(C(C)C)s1 | inactive | 
COc1ccc(-c2cc(CNC(C)=O)on2)cc1 | inactive | 
COc1cc(OC)nc(NC(C)=O)n1 | inactive | 
O=C(Oc1ccccc1)N1CCC2(CC1)CCN(c1ncccn1)CC2 | inactive | 
COc1ccc(/C=C(/C#N)C(=O)NC2CCCCC2)cc1Br | inactive | 
COCC(=O)N1CCC2(CC1)CCN(C(=O)Nc1ccc(OC)cc1)CC2 | inactive | 
NC(=O)C1CCN(C(=O)OCc2ccccc2)CC1 | inactive | 
O=S(=O)(c1ccccc1)N1CCC2(CCN(C(c3ccccc3)c3ccccc3)CC2)CC1 | inactive | 
C[C@@H](c1ccccc1)N1C(=O)[C@H]2[C@H]3[C@H](O)[C@H](O)C/C(=N/OC[C@@H](O)COCc4ccco4)[C@@H]3CC[C@@H]2C1=O |  | 3.23% [at 11.4 µM]
CC[C@@H]1OC(=O)[C@H](C)[C@H](O[C@@H]2C[C@](C)(OC)[C@H](O)[C@H](C)O2)[C@H](C)[C@H](O[C@@H]2O[C@@H](C)C[C@@H](N(C)C)[C@@H]2O)[C@](C)(O)C[C@H](C)C(=O)[C@H](C)[C@H](O)[C@]1(C)O |  | 5.87% [at 25.6 µM]
CN1CCN(c2ncc3nc(-c4cn(C)c5ccccc45)c(=O)n(-c4ccccc4)c3n2)CC1 | inactive | 
CN(C)CC/C=C1\c2ccccc2COc2ccccc21 | 15.8 µM (active) and 3.16 µM (active) and 3.98 µM (active) | 
O=c1c(-c2cccc(F)c2)nc2cncnc2n1Cc1ccccc1Cl | inactive | 
